A selection: hits, their analogues and other compounds. The true share with any hit is near 8.1%.
SW480 rereplic = inducers of DNA re-replication in SW480 colon cancer cells. SW480 DNA re-replication, Hoechst DNA content imaging, 48 h. Potency, µM (top dose mostly 46.1 µM), most hits filed as activators. 1.8% of 340,000 active. AID 624297; further: nearly all actives have a fitted effect of over 55% in size
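Image-based DNA-content assay: after two days of treatment, nuclei were labelled with the DNA dye Hoechst and imaged, and hits were compounds raising the count of nuclei showing high fluorescence intensity.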
KB-3-1 cytotox = kills parental KB-3-1 adenocarcinoma cells; AID 1347075; 1.4% of 400,000 active; KB-3-1 viability, CellTiter-Glo ATP luminescence, 72 h; Potency, µM (top dose mostly 46.1 µM), actives largely listed as cytotoxic; further: nearly all actives have a fitted effect of over 60% in size
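Screening of KB-3-1 cells (DMEM, 10% FBS, phenol-red free) ran from lowest to highest compound concentration; after 72 h at 37 °C viability was read luminescently and curves fitted.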
ELG1 repair inh = ELG1-dependent DNA repair inhibition; Potency, µM (series often up to 46.1 µM), hits mostly inhibitors; 2.3% of 330,000 active; HEK293T ELG1-luciferase reporter, luminescence, 16 h; DNA damage induced by 5-fluorouridine; AID 504467; further: nearly all actives have a fitted effect of over 55% in size
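HEK293T cells expressing luciferase-tagged ELG1 (2,000/well) received 5-Fluorouridine plus compound or DMSO for 16 hr at 37 °C. Luciferase was read by ONE-Glo luminescence after 30 min at room temperature.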
KB-V1 cytotox = kills drug-selected multidrug resistant KB-V1 cells | 3.4% of 400,000 active | Potency, µM (highest dose often 46.1 µM), hits mostly cytotoxic | AID 1347076 | KB-V1 MDR cells viability, CellTiter-Glo, 72 h; further: nearly all actives have a fitted effect of over 60% in size
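qHTS viability screen in drug-selected KB-V1 MDR cells: 72 h compound treatment at 37 degrees C, ATP luminescence end point.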
MCF10A rerep = inducers of DNA re-replication in MCF 10A breast cells; MCF 10A DNA re-replication, Hoechst nuclear intensity, 48 h; Potency, µM (series often up to 46.1 µM), most hits filed as activators; 2.9% of 350,000 active; AID 624296; further: nearly all actives have a fitted effect of over 50% in size
Hits are given with their value. The call rests on the fitted dose curve; in most records, active means well fitted curve in the direction sought with a large enough effect; inconclusive means small, poorly fitted or top-dose-only effect, or another doubt; inactive means no such curve, though single readings can be large; an effect the other way counts as inactive or inconclusive.

Cc1ccc(NC(=O)CCN2CCN(C/C=C/c3ccccc3)CC2)cc1C was read as SW480 rereplic inactive, KB-3-1 cytotox inactive, ELG1 repair inh inactive, KB-V1 cytotox 3.3µM and MCF10A rerep inconclusive.
For O=C(Oc1ccc2[nH]cc(CCN3C(=O)c4ccccc4C3=O)c2c1)c1ccco1 the results were SW480 rereplic inactive, KB-3-1 cytotox inactive, ELG1 repair inh inconclusive, KB-V1 cytotox inactive and MCF10A rerep 12µM.
For C#CCNC(=O)C[C@@H]1C[C@@]2(C(=O)OC)CCCCC=C2N(Cc2ccco2)C1=O the results were KB-3-1 cytotox inactive and KB-V1 cytotox inactive.
`Cc1ccc(-c2nc3c(c(SCC(=O)N4CCOCC4)n2)Cc2c(CO)cnc(C)c2O3)cc1` gave SW480 rereplic inconclusive, KB-3-1 cytotox inactive, ELG1 repair inh inconclusive, KB-V1 cytotox inactive and MCF10A rerep inactive.
CN(C(=O)COC(=O)/C=C/c1cccc([N+](=O)[O-])c1)C1CCS(=O)(=O)C1 (stereo not given) was read as SW480 rereplic inactive, KB-3-1 cytotox inconclusive, ELG1 repair inh 13µM, KB-V1 cytotox inactive and MCF10A rerep inactive.
COc1ccc(S(=O)(=O)Nc2cc3c4c(c2)CC(=O)N4CCC3)cc1OC was read as KB-3-1 cytotox inactive and KB-V1 cytotox inactive.
Screening Cc1nc([N+](=O)[O-])cn1CC(=O)c1ccc2c(c1)OCCO2 returned KB-3-1 cytotox inactive and KB-V1 cytotox inactive.
C[n+]1cccc2ccc3c(c21)OC(N)=C(C#N)C3c1ccccc1 (stereo not given) was read as SW480 rereplic inactive, KB-3-1 cytotox inactive, ELG1 repair inh inconclusive, KB-V1 cytotox inactive and MCF10A rerep inactive.
Screening COC(=O)c1cc(Nc2cc(C)c3ccc(O)cc3n2)cc(C(=O)OC)c1 returned SW480 rereplic inconclusive, KB-3-1 cytotox inactive, ELG1 repair inh inconclusive, KB-V1 cytotox inactive and MCF10A rerep 15µM.
Screening CCCn1nc(C(=O)NNC(=O)c2cc(S(=O)(=O)NC)ccc2Br)c2ccccc2c1=O returned SW480 rereplic inactive, KB-3-1 cytotox inactive, ELG1 repair inh 8.2µM, KB-V1 cytotox inactive and MCF10A rerep inactive.
`CCOC(=O)c1cnc(-n2nc(C)cc2C)nc1NC` gave SW480 rereplic inconclusive, KB-3-1 cytotox inactive, ELG1 repair inh inactive, KB-V1 cytotox inconclusive and MCF10A rerep inactive.
`Cc1cccc2sc(N(CCCN(C)C)C(=O)c3ccc(S(=O)(=O)N4CCc5ccccc5C4)cc3)nc12` gave SW480 rereplic inconclusive, KB-3-1 cytotox inconclusive, ELG1 repair inh inconclusive, KB-V1 cytotox inactive and MCF10A rerep inconclusive.
For CCCCN(C(=O)c1ccc(N2CCCC2=O)cc1)c1c(N)n(CCC)c(=O)[nH]c1=O the results were SW480 rereplic inactive, KB-3-1 cytotox inconclusive, ELG1 repair inh inactive, KB-V1 cytotox inactive and MCF10A rerep inactive.
`N/C(=N\OC(=O)c1ccccc1Cl)c1cccc([N+](=O)[O-])c1` gave SW480 rereplic inactive, KB-3-1 cytotox inactive, ELG1 repair inh inconclusive, KB-V1 cytotox inactive and MCF10A rerep inactive.
`CCCCCCN(C(=O)CCl)c1ccccc1` gave SW480 rereplic 9.2µM, KB-3-1 cytotox inactive, ELG1 repair inh inconclusive, KB-V1 cytotox inactive and MCF10A rerep inconclusive.
`Cc1ccc(C)c(NS(=O)(=O)c2ccc(OCC(=O)N3CCOCC3)cc2)c1` gave SW480 rereplic inactive, KB-3-1 cytotox inactive, ELG1 repair inh inactive, KB-V1 cytotox inactive and MCF10A rerep inactive.
For CCCOC1(C(F)(F)F)NC(=O)N(c2cccc(Cl)c2)C1=O (stereo not given) the results were KB-3-1 cytotox inactive and KB-V1 cytotox inactive.
Screening CCOC(=O)N1CCN(c2ncc3c(n2)CC(c2ccc(OC)c(OC)c2)CC3=O)CC1 (stereo not given) returned KB-3-1 cytotox inconclusive and KB-V1 cytotox 4.11µM.
C/C(=N/NC(=O)c1cccs1)c1ccc(N2CCOCC2)cc1 was read as SW480 rereplic 0.52µM, KB-3-1 cytotox inactive, ELG1 repair inh inconclusive, KB-V1 cytotox inactive and MCF10A rerep inactive.
For CS(=O)(=O)Nc1cccc(C2=NN(C(=O)CCC(=O)O)C(c3cccs3)C2)c1 (stereo not given) the results were SW480 rereplic inactive, KB-3-1 cytotox inactive, ELG1 repair inh inactive, KB-V1 cytotox inactive and MCF10A rerep inactive.
Screening O=C(Nc1ccc(N2CCCC2)cc1)c1cc(Br)ccc1Cl returned SW480 rereplic inconclusive, KB-3-1 cytotox 20.6µM, ELG1 repair inh inactive, KB-V1 cytotox inconclusive and MCF10A rerep inconclusive.
Screening COC(=O)C1=CN(Cc2ccccc2)C=C(C(=O)OC)C1c1cc(F)ccc1F returned SW480 rereplic inconclusive, KB-3-1 cytotox inactive, ELG1 repair inh inactive, KB-V1 cytotox inactive and MCF10A rerep 21µM.
`CC1CC(C)CN(C(=O)C(C)N2CCN(S(=O)(=O)c3ccc(Br)s3)CC2)C1` (stereo not given) gave SW480 rereplic inactive, KB-3-1 cytotox inactive, ELG1 repair inh inactive, KB-V1 cytotox inactive and MCF10A rerep inconclusive.
`O=C(CCCCCCC(=O)NCc1ccccc1)NCc1ccccc1` gave SW480 rereplic inactive, KB-3-1 cytotox inactive, ELG1 repair inh inactive, KB-V1 cytotox inactive and MCF10A rerep inactive.
Screening O=C(Nc1nc(-c2ccc3ccccc3c2)cs1)C1CCN(S(=O)(=O)c2cccs2)CC1 returned SW480 rereplic inactive, KB-3-1 cytotox 4.61µM, ELG1 repair inh inactive, KB-V1 cytotox 2.59µM and MCF10A rerep inactive.
`Cc1[nH]n(-c2ccccc2)c(=O)c1/C=N/N(C)c1ccccc1` gave SW480 rereplic inconclusive, KB-3-1 cytotox inactive, ELG1 repair inh inactive, KB-V1 cytotox 14.6µM and MCF10A rerep inactive.
For COc1cc(-c2ccc(N3C(c4ccsc4)=Cc4ccc(F)cc4C3c3c[nH]c4ccc(C#N)cc34)cc2)cc(OC)c1OC (stereo not given) the results were KB-3-1 cytotox inactive and KB-V1 cytotox inactive.
For CCCn1nc(NC(=O)CC)c2cc3cccc(C)c3nc21 the results were SW480 rereplic 16µM, KB-3-1 cytotox inactive, ELG1 repair inh inconclusive, KB-V1 cytotox inactive and MCF10A rerep inactive.
CC(=O)Nc1nc(-c2ccccc2)nc(-c2ccccc2OC(C)=O)n1 was read as SW480 rereplic inactive, KB-3-1 cytotox inactive, ELG1 repair inh 21µM, KB-V1 cytotox inactive and MCF10A rerep inactive.
`COc1ccc([N+](=O)[O-])cc1C(=O)NCCOc1ccc(Cl)cc1` gave SW480 rereplic inactive, KB-3-1 cytotox inactive, ELG1 repair inh inactive, KB-V1 cytotox inactive and MCF10A rerep inactive.
O=C(OCc1nnc(-c2ccc(Cl)cc2)o1)c1ccc(O)cc1 was read as SW480 rereplic inactive, KB-3-1 cytotox inactive, ELG1 repair inh inconclusive, KB-V1 cytotox inactive and MCF10A rerep inactive.
`C=CC[n+]1c(-c2ccc(OCC)cc2)csc1NNC(=O)Nc1ccccc1` gave SW480 rereplic inactive, KB-3-1 cytotox 18µM, ELG1 repair inh inconclusive, KB-V1 cytotox 18µM and MCF10A rerep inactive.

Source: PubChem BioAssay
